Assay outcomes: PubChem BioAssay, several laboratories
The list is not random: actives were taken first. Their share in the collection is about 6.9%.
CSC inhib: cancer stem cell inhibition; cancer stem cell-like cells viability, luminescence; inhibition, % at 7.5 µM; hit rate 1.1% among 300,000; AID 2717; in the data active means inhibition above about 75%; inconclusive means no clear call, values can overlap the other calls; tested in HMLE shEcad cells
SKKanGAS inh: blocks kanamycin growth of S. pyogenes SKKanGAS strain; AID 1662; inhibition, % at 7.5 µM; hit rate 1.3% among 300,000; BacTiter-Glo, 6 h;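 active means mean replicate score, as percent of positive control median, at least 50; inconclusive means mean below 50 but one replicate at or above 50; inactive means mean and every replicate below 50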;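 further: strain carries kanamycin resistance gene driven by streptokinase promoter and grows in 40 µg/ml kanamycin; loss of luminescence reflects streptokinase promoter inhibition or plain growth inhibition; 0% = median of DMSO wells and 100% = positive control at its reference dose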
Mdm2-MdmX inh: human Mdm2/MdmX binding inhibition | SaOS-2 split-luciferase Mdm2/MdmX complementation, luminescence | inhibition, % at 8 µM | hit rate 3% among 330,000 | AID 485346;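 active means inhibition of at least 50% at 8 µM in the primary screen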
MPTP inh: permeability transition pore inhibition; inhibition, % at 10 µM; hit rate 1.4% among 360,000; isolated mouse mitochondria, Ca2+ swelling absorbance, 30 min;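 active means inhibition of 50% or more, scaled per plate between neutral and stimulator controls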;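 further: 0% = DMSO wells given calcium and 100% = 1 mM EGTA wells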
NR3A LBD binder: modulates the human NR3A ligand-binding domain; hit rate 2.5% among 340,000; Tm shift relative to glycine control, % at 25 µM; NR3A LBD differential scanning fluorimetry, Tm shift; 0% = protein alone, 100% = glycine-bound protein;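 active means melting temperature shift of at least 10% of the positive control shift, at one fixed dose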
Beta apoptosis: blocks beta cell apoptosis. hit rate 0.8% among 300,000. INS-1E cytokine-induced death, ATP luminescence, 48 h; percent of positive-control rescue, neutral wells zero. protection from apoptosis, % (concentration not given with the values);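 active means Every replicate reaches about 75%, or at least half do and their mean reaches it too, limit read from the data; inconclusive means At least half of replicates reach the limit but their mean does not; inactive means Under half of replicates reach the limit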;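 further: 0% = cytokine-treated negative control wells and 100% = positive control rescue; higher means more ATP so stronger rescue from cytokine killing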
Mdm2 MdmX conf: confirmation of human Mdm2/MdmX interaction inhibitors; shares compounds with Mdm2-MdmX inh; Mdm2-MdmX binding, luminescent assay; inhibition, % at 8 µM; hit rate 55% among 10,000; AID 489028; in the data active means inhibition above about 40%
Full FLuc ctr: full-length luciferase inhibition in Mdm2/MdmX counter-screen | shares compounds with Mdm2-MdmX inh | hit rate 77% among 6,200 | SaOS-2 full-length luciferase counterscreen, luminescence | AID 504607 | inhibition, % at 8 µM;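 active means mean inhibition at 8 µM reaching about 37%, which flags the compound as non-specific, limit read from the data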;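 further: p53-null SaOS-2 cells with luciferase driven by a doxycycline-inducible promoter; compound on cells about two nights before reading with doxycycline added after day one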
Numbers without * were called inactive; ? = inconclusive; nt = no result given.

SMILES	CSC inhib	SKKanGAS inh	Mdm2-MdmX inh	MPTP inh	NR3A LBD binder	Beta apoptosis	Mdm2 MdmX conf	Full FLuc ctr
COc1ccc(CN(C2CC2)S(=O)(=O)c2ccccc2Br)cc1	nt	nt	51*	-1	13*	nt	0	nt
Cc1cccc(OCC(=O)Nc2ccc(N3CCN(S(C)(=O)=O)CC3)cc2)c1C	nt	0	96*	1	1	9	25	nt
COc1ccccc1-c1cnn2c(NCCc3ccccc3)cc(C)nc12	10	3	-30	0	-1	-1	nt	nt
COc1ccc(C(=O)C(CN2CCOCC2)c2ccccc2)cc1 (stereo not given)	50	10	80*	-2	-2	-36	81*	27
COc1ccc(NC(=O)CC(CC(=O)O)c2cc(OC)c(OC)c(OC)c2)cc1 (stereo not given)	-9	-1	12	2	4	3	nt	nt
O=C(CN(Cc1ccc(F)cc1)C(=O)CNS(=O)(=O)c1ccc(Cl)cc1)NCC1CCCO1 (stereo not given)	nt	2	-2	0	0	-7	nt	nt
CCN(CC)C(=O)c1ccc(COc2ccccc2Cl)cc1	16	2	-8	-3	5	2	nt	nt
Cc1cc(OCc2nc(-c3ccc(NC(=O)c4cccnc4)cc3)no2)ccc1Cl	-9	-11	62*	-1	2	125*	11	nt
O=C1OC(Nc2nc(-c3ccc(F)cc3)cs2)c2ccccc21 (stereo not given)	42	0	63*	0	-1	21	23	nt
COC(=O)c1ccc(CN2CCCC(C(=O)c3ccccc3OC)C2)cc1 (stereo not given)	-5	2	12	-1	-2	-7	nt	nt
COc1ccc(NS(=O)(=O)c2cccc(C(=O)NNC(=O)c3ccc(C)o3)c2)cc1	-13	nt	-5	0	0	-3	nt	nt
Cc1ccc(NC(=O)CS(=O)CC(=O)NCCCc2ccccc2)cc1Cl (stereo not given)	-8	-11	-3	-1	-4	-5	nt	nt
CCOc1ccc(C)cc1-n1nc2ccccc2n1	-5	-3	-3	0	-1	-4	nt	nt
COc1cc2nc(N3CCN(C(=O)[C@H]4COc5ccccc5O4)CC3)nc(N)c2cc1OC	6	5	16	-2	3	-1	nt	nt
COc1ccc(S(=O)(=O)N(C)C[C@H]2Oc3c(NC(=O)Nc4ccc(C(F)(F)F)cc4)cccc3C(=O)N([C@H](C)CO)C[C@@H]2C)cc1	50	nt	52*	0	11*	13	22	nt
CCOCCCNC(=O)/C(C#N)=C/c1ccc(Cl)c([N+](=O)[O-])c1	67	-2	73*	-1	2	-7	2	nt
COc1ccc(NC(=O)C(CCSC)NC(N)=O)cc1Cl (stereo not given)	-2	3	1	4	-1	-3	nt	nt
CCOC(=O)c1[nH]c(C)c(C(=O)N2CCc3ccccc32)c1C	47	-16	63*	1	0	19	57*	82*
Cc1[nH]c2ccccc2c1C(C#N)(C#N)C1C(=O)c2ccccc2C1=O	34	65*	61*	16	-6	-28	43*	11
CCc1ccc(C(=O)Nc2nc3ccccc3[nH]2)cc1	31	63*	56*	-2	0	44	52*	72*
O=c1[nH]cnc2cc(-c3ccccc3)sc12	-4	16	-14	0	0	-3	nt	nt
COc1ccc(C2=Nn3c(nnc3-c3ccccc3Cl)SC2)cc1OC1CCOC1 (stereo not given)	25	nt	63*	0	2	6	40	63*
O=C(CN(C(=O)c1csnn1)c1ccccc1Cl)NC1CCCC1	-15	-1	7	-3	1	-6	nt	nt
Cc1nn(-c2ccccc2)c(Cl)c1C1C(C#N)=C(N)Oc2n[nH]c(C)c21 (stereo not given)	10	-11	53*	-2	1	2	23	nt
CCN(CC)c1ccc(S(=O)(=O)N2CCOCC2)cc1NC(=O)CN1CCN(Cc2ccccc2)CC1	-2	-9	-7	8	-2	8	nt	nt
SMILES	CSC inhib	SKKanGAS inh	Mdm2-MdmX inh	MPTP inh	NR3A LBD binder	Beta apoptosis	Mdm2 MdmX conf	Full FLuc ctr
CCN(CC(=O)Nc1ccc(S(=O)(=O)N2CCCC2)cc1)CC(=O)Nc1ccccc1C(F)(F)F	15	nt	28	0	-3	16	nt	nt
CCN(CC)CCn1c2ccccc2c2nc3ccc([N+](=O)[O-])cc3cc21	40	34	78*	-2	-1	35	77*	57*
COc1ccc(-c2cc(-c3cccs3)c(C#N)c(SCC(=O)NCc3ccccc3OC)n2)cc1	14	6	84*	-3	0	29	30	nt
O=C1C(=O)N(c2nccs2)C(c2ccccc2)/C1=C(\O)c1ccc2c(c1)OCCO2 (stereo not given)	42	13	74*	-1	nt	-6	88*	21
Cc1cc(C)cc(OCC(=O)Nc2ccncc2)c1	-13	-3	-9	1	2	-1	nt	nt
Cc1cccc(/C=C/c2onc(C)c2[N+](=O)[O-])n1	51	-5	100*	nt	1	-7	71*	22
COCCn1c(SCC(=O)Nc2ccc(NC(C)=O)cc2)nc2c([nH]c3ccccc32)c1=O	0	-2	9	0	-5	2	nt	nt
Cc1ccc(C(c2nnnn2C(C)(C)C)N(Cc2ccco2)Cc2cccs2)cc1 (stereo not given)	2	-4	35	6	-1	7	nt	nt
Cc1cc2oc(=O)cc(C)c2cc1NC(=O)CCC(=O)O	-17	-11	29	-1	-1	2	nt	nt
COc1ccc(CN2C(=O)c3ccccc3C(/C=N/OCc3ccc(Cl)cc3)C2=O)cc1 (stereo not given)	nt	97*	67*	0	11*	0	14	nt
c1ccc(/N=C2\N=C(Nc3ccccn3)c3ccccc32)nc1	52	60*	72*	1	1	103*	5	nt
CCNc1ccc(C(=O)OCC)cc1NC(=O)c1cccc(N(C)C)c1	nt	-9	58*	1	0	nt	54*	65*
CC(NC(=O)C12CC3CC(CC(O)(C3)C1)C2)c1ccccc1 (stereo not given)	-7	2	4	1	0	-4	nt	nt
COc1ccc(N2CC(C(=O)NNC(=O)c3ccc(Br)cc3)CC2=O)c(OC)c1 (stereo not given)	-14	-7	-14	0	2	nt	nt	nt
Nc1nc(SCCO)[nH]c(=O)c1NC(=O)c1ccco1	-6	nt	-24	-2	1	0	nt	nt
Cc1ccc(NC(=O)COC(=O)c2ccc3ncsc3c2)c(C)c1	nt	nt	nt	0	nt	nt	nt	nt
O=C(Nc1sc2c(c1C(=O)O)CCCC2)c1cccc(Cl)c1	17	26	1	4	0	-5	nt	nt
